Source: PubChem BioAssay AID689 (Sanford-Burnham Center for Chemical Genomics, 2007)
The campaign covered roughly 62,000 compounds. About 80 (0.1%) were called active. The rule behind the calls is not given here. The list is a sample of the results. Results with a measured potency or affinity are listed apart.

What follows are molecules tested against Ephrin type-A receptor 4 (Mus musculus) (UniProt Q03137) (assay: inhibitors of EphA4 binding to KYL peptide, primary screen, biochemical, colorimetric, mouse EphA4 (AID 689)). Conditions: EphA4-AP binding to KYL peptide, pNPP A405, at 10 µM, hits give high values.
Sequence of Ephrin type-A receptor 4 (Mus musculus) (Q03137 whole entry, looked up): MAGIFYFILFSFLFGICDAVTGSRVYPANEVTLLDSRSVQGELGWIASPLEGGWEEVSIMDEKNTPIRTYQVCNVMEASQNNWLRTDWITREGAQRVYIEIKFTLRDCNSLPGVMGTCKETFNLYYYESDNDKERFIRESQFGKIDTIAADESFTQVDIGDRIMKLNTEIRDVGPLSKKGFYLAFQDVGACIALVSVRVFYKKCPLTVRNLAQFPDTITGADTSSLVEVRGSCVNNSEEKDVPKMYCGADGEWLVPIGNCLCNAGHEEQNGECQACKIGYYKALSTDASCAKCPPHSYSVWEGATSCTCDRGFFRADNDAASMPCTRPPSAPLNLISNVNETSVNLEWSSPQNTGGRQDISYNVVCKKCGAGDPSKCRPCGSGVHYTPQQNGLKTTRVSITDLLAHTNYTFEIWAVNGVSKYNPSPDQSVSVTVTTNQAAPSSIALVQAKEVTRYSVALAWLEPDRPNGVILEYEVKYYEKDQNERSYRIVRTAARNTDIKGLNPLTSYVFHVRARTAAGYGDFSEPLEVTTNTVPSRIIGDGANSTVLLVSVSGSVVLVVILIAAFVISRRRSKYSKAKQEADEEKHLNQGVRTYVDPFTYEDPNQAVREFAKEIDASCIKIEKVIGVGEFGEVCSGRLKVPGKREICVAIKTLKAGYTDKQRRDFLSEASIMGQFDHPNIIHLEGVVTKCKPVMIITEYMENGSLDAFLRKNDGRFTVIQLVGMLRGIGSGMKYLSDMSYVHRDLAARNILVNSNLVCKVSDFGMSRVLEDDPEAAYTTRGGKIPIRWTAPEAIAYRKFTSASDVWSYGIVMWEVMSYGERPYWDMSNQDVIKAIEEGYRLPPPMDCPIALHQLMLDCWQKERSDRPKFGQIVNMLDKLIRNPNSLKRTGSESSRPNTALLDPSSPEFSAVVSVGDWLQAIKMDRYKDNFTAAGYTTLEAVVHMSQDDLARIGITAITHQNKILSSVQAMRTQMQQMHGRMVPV

inhibition, inactive:
CCOC(=O)C1CCN(CCC(=O)Nc2cccc(Cl)c2)CC1 -3.9%
O=C(Cc1cccs1)Nc1nnc(Cc2ccc(F)cc2)s1 -11.3%
COc1ccc(Cc2nnc(NC(=O)c3cccs3)s2)cc1 -1.1%
O=C(NCCCN1CCOCC1)c1cccc(Cl)c1 -2.3% [this sample at 5 µg/mL]
O=C(COc1ccc(Cl)cc1Cl)Nc1ccc(NC(=O)COc2ccc(Cl)cc2Cl)cc1 -4.1% [this sample at 5 µg/mL]
O=C(c1ccccc1[N+](=O)[O-])N1CCN(C/C=C/c2ccccc2)CC1 -10.3% [this sample at 5 µg/mL]
CCOc1cc(/C=C2/SC(=S)N(CC)C2=O)ccc1OCc1ccccc1Cl 5% [this sample at 5 µg/mL]
Cn1c2ccc(Cl)cc2c2nc3ccccc3nc21 -1.5%
CCn1c2ccccc2c2nc3ccccc3nc21 40.1%
Cc1cc(NC(=O)CSc2nnc(C3COc4ccccc4O3)o2)no1 (stereo not drawn) -5.5%
N#CC1=C(N)C(C#N)(C#N)C(c2cccnc2)C2CCCC=C12 (stereo not drawn) -10%
COC(=O)CN1C(=O)/C(=C\C=C\c2ccccc2)SC1=S 7.7% [this sample at 5 µg/mL]
O=C1/C(=C/C=C/c2ccccc2)SC(=S)N1c1cccc(C(F)(F)F)c1 3.3% [this sample at 5 µg/mL]
CCCN1C(=O)/C(=C/c2c(NCCCOC(C)C)nc3c(C)cccn3c2=O)SC1=S 38.4%
CCOCCCNc1nc2c(C)cccn2c(=O)c1/C=C1\SC(=S)N(CC(C)C)C1=O -4.7%
COc1ccc(/C=C/C(=O)CC(=O)C(Cl)(Cl)Cl)cc1 5.9% [this sample at 5 µg/mL]
Cc1nnc(NC(=O)c2sc3nc(-c4cccs4)cc(C(F)(F)F)c3c2N)s1 3.5%
Cc1c(C(=O)Nc2nccs2)sc2nc(-c3cccs3)cc(C(F)(F)F)c12 33%
CC(=O)c1cccc(NS(=O)(=O)c2cc(OCC(N)=O)c(C)cc2Cl)c1 -4%
CCOC(=O)C1=C(C)N(CCOC)C(=O)/C1=C\c1sccc1C -1.6% [this sample at 5 µg/mL]
Cc1cc(OCC(=O)O/N=C(\N)Cc2cccs2)ccc1Br -4.6%
CCSc1nnc(NC(=O)C(CC)(C(F)(F)F)C(F)(F)F)s1 -7.4%
CCSc1nnc(NC(=O)C(C)C)s1 -5.3%
Clc1ccc(CN2CCN(/N=C/c3ccc(Cl)c(Cl)c3)CC2)cc1 6% [this sample at 5 µg/mL]
Cn1nnnc1SCC(=O)c1ccco1 23.3%
Cc1ccc2nc(CSc3nc(C)cc(C)c3C#N)[nH]c2c1 5.6%
Cc1ccc(N2C(=O)c3n[nH]c(C)c3C2c2cccnc2)cc1 (stereo not drawn) -11.4%
Cc1cccc(NC2=Nc3ccccc3N3C2=Nc2c(c(C)nn2-c2ccccc2)C3c2ccc(O)c(O)c2)c1 (stereo not drawn) 37%
Cc1nn(-c2ccccc2)c2c1C(c1ccc(O)c(O)c1)N1C(=N2)C(Nc2ccccc2)=Nc2ccccc21 (stereo not drawn) 23.4%
Cc1ccc(NC2=Nc3ccccc3N3C2=Nc2c(c(C)nn2-c2ccccc2)C3c2ccc(O)c(O)c2)cc1 (stereo not drawn) 27.8%
CCCOc1nc2c(c(=O)n(C)c(=O)n2C)n1CCC -3.5%
CC(=O)c1c(C)n(-c2ccccc2)c2ccc(OCC(O)CN3CCOCC3)cc12 (stereo not drawn) -25.3%
Cn1c(=O)n(C)c2cc(S(=O)(=O)NCc3ccco3)ccc21 -8%
N#CC(c1ccc(O)cc1)N1CCCCC1 (stereo not drawn) 0.9%
Cc1ccc(NC(=O)N2CCC(C(=O)NCC(C)C)CC2)cc1 -0.8%
CC(C)OCCCNC(=O)C1CCC(=O)N1C(C)C (stereo not drawn) -3.7%
CCc1ccc(S(=O)(=O)Nc2cc(Br)c(O)c3ccccc23)cc1 2.2% [this sample at 5 µg/mL]
COc1ccc(S(=O)(=O)Nc2ccc(NS(=O)(=O)c3ccc(OC)cc3)c3ccccc23)cc1 -1.5% [this sample at 5 µg/mL]
Cc1ccc(S(=O)(=O)Oc2cccc(N3C(=O)C4CC=CCC4C3=O)c2)cc1 (stereo not drawn) -10.4%
CCN(CC(=O)Nc1ccc2c(c1)OCCO2)c1ccc(S(=O)(=O)N2CCOCC2)cn1 -6.5%
O=C(Cc1cccs1)N1CCN(c2cccc(Cl)c2)CC1 11.4% [this sample at 5 µg/mL]
COc1cccc(C2CC(=O)N3CN(c4ccccc4F)CSC3=C2C#N)c1 (stereo not drawn) 12.3%
COc1ccc(C2CC(=O)N3CN(c4ccccc4F)CSC3=C2C#N)cc1OC (stereo not drawn) -4.9%
CCOC(=O)c1c(NC(=S)Nc2ccccc2)sc2c1CCCCC2 1.6%
CCOC(=O)c1c(NC(=S)Nc2ccccc2)sc2c1CCN(CC)C2 0.4%
Cc1ccc2[nH]c(=O)c(CN(CCCN3CCOCC3)C(=O)NC3CCCCC3)cc2c1 -12%
COc1ccccc1Cc1noc(C(C)(C)NC(=O)c2ccccc2)n1 9%
CN(C)CCCNC(=O)CC(c1ccc(F)cc1)c1ccco1 (stereo not drawn) -15.3%
CCOC(=O)C1=C(c2ccccc2)N=c2s/c(=C\c3ccc(O)cc3)c(=O)n2C1c1cccs1 (stereo not drawn) 23.9%
CCOC(=O)C1=C(c2ccccc2)N=c2s/c(=C\c3ccc(O)c(OC)c3)c(=O)n2C1c1ccc(OC)cc1 (stereo not drawn) 7.7% [this sample at 5 µg/mL]
O=C(O)CCC(=O)NCCn1c(-c2ccccc2)csc1=Nc1ccccc1 -2.4%
CCOc1ccc(-c2nn(-c3ccccc3)cc2/C=C2\SC(=S)N(CCOC)C2=O)cc1 24.2% [this sample at 5 µg/mL]
O=C1/C(=C\c2cccnc2)SC(=S)N1C1CCS(=O)(=O)C1 (stereo not drawn) 1.1%
